a7 integrin act = activators of alpha7 integrin expression for muscular dystrophy; alpha7betagal myoblasts, beta-gal FDG fluorescence, 48 h; Potency, µM (highest dose often 38.3 µM), inactives show at the top dose activation, usual class: activators; actives 0.064% (n = 350,000); AID 624291;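 also: potency is read from the fitted curve at half-maximal effect; 100% = response of the positive control SU9516; nearly all actives have a fitted effect of over 60% in size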
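alpha7betagal+/- myoblasts (passage 13, 250/well) treated 48 h at 37C with compounds at 1:260 dilution of DMSO stock. Lysed, then beta-galactosidase activity read as FDG fluorescence (ex 480/em 540) after 30 min, with pre-read for autofluorescence.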
BRCA1 expr up = BRCA1 expression activation; MCF7-BRCA1-FFLuc reporter, luminescence, 48 h; response scale: scaled: vehicle 0%, 10 µM genistein 100%; Potency, µM (series often up to 46.1 µM), for the others: top-dose activation, usual class: activators; actives 1.1% (n = 380,000); also: potency is read from the fitted curve at half-maximal effect; nearly all actives have a fitted effect of over 80% in size
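MCF7-BRCA1-FFLuc cells, 2000/well in phenol-red-free MEM, attached 2 h then treated 48 h at 37 C. Luciferase luminescence read 15 min after reagent; normalized to genistein maximum activation (10microM) and DMSO, concentration-response fitted.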
N370S GC mod = inhibits or activates N370S mutant glucocerebrosidase | P04062 | N370S GC spleen homogenate, 4MU-glucoside fluorescence | Potency, µM (highest dose often 59.4 µM), inactives show top-dose activity change, negative = inhibition, actives largely listed as inhibitors | actives 0.092% (n = 330,000);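 also: potency is read from the fitted curve at half-maximal effect; 0% = full enzyme activity and -100% = no enzyme basal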
IL-2 act = IL-2 activation | actives 0.065% (n = 360,000) | AID 652025 | activation, % (series mostly up to about 46 µM) | IL-2 activation reporter assay, cell-based qHTS; stimulated with anti-CD3/CD4/CD28 beads; in transgenic mouse T cells; in the data active = activation above about 50%; inconclusive = mostly about 30% to 49%; also: 0% is about no effect
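Unstimulated transgenic mouse T cells, 750 per well, received compound and, after 60 minutes, anti-CD3/anti-CD4 bead plus anti-CD28 stimulation. EGFP and DsRed were quantified after 18 hours.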
BCR signal inh = inhibitors of chronic active B-cell receptor signaling; actives 0.05% (n = 340,000); ABC-DLBCL IkBa-CBG/CBR reporter, luminescence ratio, 4 h; Potency, µM (highest dose often 46.1 µM), inactives show at the highest dose activity change, negative = inhibition, hits mostly inhibitors; AID 493014; active = well fitted inhibition curve with a large enough effect in the signal ratio, with a control signal flat, not every such curve was filed as active; inconclusive = small, poorly fitted or top-dose-only effect, or effect the other way, or a change in a side signal; the % refers to the signal ratio;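 also: potency is read from the fitted curve at half-maximal effect; plate controls were basal doxycycline-induced cells for no effect and cells given 10 µM MG132 for full effect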
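Compounds up to 46 uM were incubated four hours with TMD8 cells whose green CBG68 luciferase is fused to IkappaBalpha; red CBR luminescence normalised the signal, and concentration-effect curves were fitted to fusion, red and ratio data.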
Nrf2 ARE act = activates Nrf2 signaling. AREc32 ARE-luciferase reporter (MCF7-derived line), luminescence, 24 h. Potency, µM (top dose mostly 46.1 µM), without a hit: top-dose activation, most hits filed as activators. actives 0.31% (n = 410,000); also: potency is read from the fitted curve at half-maximal effect; % of control where 0% means no effect; nearly all actives have a fitted effect of over 65% in size
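For detection, Steady-Glo was added and plates sat 30 min at RT; before that, AREc32_Fluc cells grown overnight in OPTI-MEM/5% FBS had been treated with 23 nL compound for 24 hr at 37 deg C.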
The depositor's hits bear a star; ? = inconclusive; nt = not tested or not shown; ! = not active in a repeat; [ ] = dose if it differs, or a comment. Compounds with a hit are over-represented: about 1.4% of the library has one in this group of screens. Unless noted, calls follow the shape of the dose curve; as a rule, active = well fitted curve in the direction sought with a large enough effect; inconclusive = small, poorly fitted or top-dose-only effect, or another doubt; inactive = no such curve, though single readings can be large; an effect the other way counts as inactive or inconclusive.

SMILES	a7 integrin act	BRCA1 expr up	N370S GC mod	IL-2 act	BCR signal inh	Nrf2 ARE act
O=C(CCCCCCC(=O)Nc1ccccc1)NO	nt	-57%	nt	-1	nt	4.5µM*
CC(NC(=O)CCc1nnc(Cc2cccc(C(F)(F)F)c2)o1)C1CC1 (centres undefined)	11%	55%	-1%	-1	?	5%
Cc1cc(N/N=C/c2cccc(Cl)c2)nc(-n2nc(C)cc2C)n1	-34%	-75%	-10%	0	-21%	0%
Cc1ccc(C(=O)/C=C\C(=O)c2ccc(C)cc2)cc1	12%	0%	-12%	-1	?	4%
O=[N+]([O-])c1cc(Cl)cc(/C=N\Nc2ccccn2)c1O	-8%	-82%	0%	-3	4%	0%
Cn1c(SCc2c(F)cccc2Cl)nnc1-c1cccs1	3%	4µM*	6%	0	?	2%
COc1cc2c(cc1OC)-c1cc(NC3CCCC3)nc(=O)n1CC2	-6%	-4%	-4%	-1	16µM*	6%
O=C(Nc1ccc(Cc2ccc(NC(=O)N3CCOCC3)cc2)cc1)N1CCOCC1	5%	4%	0%	-2	-7%	0%
Cc1ccc(NC(=O)c2ccc(F)cc2F)cc1	13%	?	nt	1	nt	4%
N#C/C(=N\Nc1ccc(F)cc1)C(=N)N1CCCCC1	13%	?	-6%	-1	-7%	0%
CN(C)c1ccc(/C=C/c2ccnc3ccc(O)cc23)cc1	nt	5%	nt	nt	nt	nt
CC(Cc1cccs1)NC(=O)c1cccs1 (centres undefined)	1%	?	1%	0	1%	3%
COc1cc(NC(=O)CSc2nnnn2Cc2ccccc2)cc(OC)c1	-55%	-33%	8%	4	-7%	1%
NS(=O)(=O)c1ccc(N/C=C\C(=O)c2ccc(F)cc2)cc1	21%	1µM*	-13%	-1	-2%	2%
Brc1ccc[n+](CCc2ccccc2)c1	nt	-4%	nt	nt	nt	nt
Cc1cccc(C(=O)Nc2nc3ccc(S(C)(=O)=O)cc3s2)c1	6%	3.2µM*	-2%	0	?	7%
O=C(CS)Nc1ccc2ccccc2c1	-39%	-29%	?	-5	?	17%
Cc1ccc2cccc(NC(=S)NC(=O)c3ccccc3)c2n1	-6%	-62%	3%	0	?	4µM*
CCOCCCN(C)C1CCN(C(=O)c2oc3ccccc3c2NC(=O)c2ccc(F)cc2)CC1	-48%	2%	?	3	3%	0%
CC(=O)Oc1ccc(C2OC(=O)c3ccccc3N2C(C)=O)cc1 (centres undefined)	0%	3%	-14%	2	3%	3%
COc1ccc(NC(=S)NC(=O)c2ccc(Br)o2)cc1	20%	6.3µM*	5%	0	0%	8%
c1ccc(CNc2ncnc3c2ncn3C2CCCCO2)cc1 (centres undefined)	13%	13µM*	7%	1	?	3%
Cn1nnnc1SCc1ccc(C(=O)Nc2ccc(Br)cc2)cc1	15%	10µM*	13%	0	17%	4%
CCOC(=O)[C@]12CCC=C1N(Cc1cccc3ccccc13)C(=O)[C@H](CC(=O)N1CCOCC1)C2	nt	-9%	nt	-1	nt	5%
COc1ccc(-c2nnc(-c3cccs3)o2)cc1OC	-18%[7.66 µM]	5µM*	4%	-1	?	5%
SMILES	a7 integrin act	BRCA1 expr up	N370S GC mod	IL-2 act	BCR signal inh	Nrf2 ARE act
CC1CCN(S(=O)(=O)c2ccc3c(c2)c(=O)c(C(=O)NC(C)c2ccccc2)cn3C)CC1 (centres undefined)	nt	nt	nt	nt	nt	1%
O=C(c1cnccn1)N1CCC2(CC1)CCN(c1ccncc1)CC2	nt	nt	15%	nt	nt	nt
N/C(=N\OC(=O)c1csnn1)c1ccc(C(F)(F)F)cc1	13%	11µM*	7%	-3	7%	4%
O=C(C[n+]1cccc2cc(Cl)ccc21)c1cccc([N+](=O)[O-])c1	nt	5%	nt	nt	nt	nt
Cc1cc(NC2CCCCC2)nc(NCc2ccccc2)n1	-58%	-35%	18µM*	-3	-5%	0%
Cn1c2c(c3cnc4cc(Cl)ccc4c31)CNCC2	nt	-38%	nt	nt	nt	nt
COc1ccc(OC)c(NC(=O)C2COc3ccccc3O2)c1 (centres undefined)	-7%	9%	21%	0	4%	4%
COc1cc2nc(C#N)nc(N)c2cc1OC	nt	-26%	nt	nt	nt	nt
Cc1ccc(-c2ccc(CCC(=O)O)n2-c2ccc(C(=O)O)cc2)cc1	-4%	61%	-4%	0	?	4%
COc1cccc2[nH]c(=O)c(-c3ccccc3)cc12	?	3.2µM*	-6%	-4	?	0%
CC(C)OCCCn1c(=O)c2ccccc2n2c(CCC(=O)N3CCN(c4ccccn4)CC3)nnc12	-11%	9%	20µM*	-2	-3%	0%
Clc1ccc(-n2nnc(-c3cccnc3Cl)n2)cc1Cl	10%	4µM*	-1%	-1	?	3%
COc1cc(C2Nc3ccccc3C(=O)N2c2ccccc2)ccc1O (centres undefined)	-10%	7.9µM*	?	1	?	2%
CNc1sc(C(=O)c2ccc(F)cc2)c(N)c1-c1nc2ccccc2s1	-13%	42%	10%	-2	?	11µM*
c1ccc2sc(N3CCOCC3)nc2c1	23%	8.9µM*	2%	-1	-11%	3%
O=c1c2ccccc2nc2c3ccccc3c(Cl)nn12	nt	nt	4%	nt	4%	nt
CCCCOc1ccc(Cn2c(=O)sc3ccccc32)cc1OC	nt	nt	nt	nt	nt	7%
CN(CC1CCOCC1)C(=O)c1ccc2nc(Cc3cccc(Cl)c3)oc2c1	?	-14%	-18%	-2	-5%	2%
Cc1ccc(OCc2cc(C(=O)N(CCO)Cc3cccs3)no2)cc1C	8%	11µM*	-14%	-1	-6%	4%
CC1(C)CC(=O)C(C2C3=C(CC(C)(C)CC3=O)Oc3ccc4ccccc4c32)C(=O)C1 (centres undefined)	-1%	7.9µM*	?	0	-1%	2%
COc1ccc(NC(=O)CC2Oc3ccc(C)cc3NC2=O)cc1Cl (centres undefined)	nt	nt	nt	nt	nt	0%
O=c1c(-c2ccc(O)cc2)coc2cc(OC3OC(CO)C(O)C(O)C3O)cc(O)c12 (centres undefined)	11%	8.9µM*	19%	3	?	3%
CCOc1cc(CNCCc2ccc(S(N)(=O)=O)cc2)ccc1OCc1ccccc1	-36%[7.66 µM]	-42%	6.3µM*	-4	0%	4%
CCOc1ccccc1-c1nc(-c2ccc(C)nc2OC)no1	3%	7.1µM*	6%	1	?	4%

Bioassay records from PubChem.
